# In the library only some 1.7% were active in any assay of this set; here they are far more common.
# mIDH1 inhibitor = blocks human mutant IDH1 R132H enzyme. IDH1-R132H enzyme, NADPH consumption, diaphorase/resazurin fluorescence. hit rate 0.093% among 390,000. Potency, µM (series often up to 76.6 µM), for the others: at the top dose activity change, negative = inhibition, hits mostly inhibitors. AID 602179. O75874; further: on the % scale 0 is the no-effect control and ±100 the full control effect; nearly all actives have a fitted effect of over 65% in size
# Target sequence (O75874 whole entry R132H, stated change not applied): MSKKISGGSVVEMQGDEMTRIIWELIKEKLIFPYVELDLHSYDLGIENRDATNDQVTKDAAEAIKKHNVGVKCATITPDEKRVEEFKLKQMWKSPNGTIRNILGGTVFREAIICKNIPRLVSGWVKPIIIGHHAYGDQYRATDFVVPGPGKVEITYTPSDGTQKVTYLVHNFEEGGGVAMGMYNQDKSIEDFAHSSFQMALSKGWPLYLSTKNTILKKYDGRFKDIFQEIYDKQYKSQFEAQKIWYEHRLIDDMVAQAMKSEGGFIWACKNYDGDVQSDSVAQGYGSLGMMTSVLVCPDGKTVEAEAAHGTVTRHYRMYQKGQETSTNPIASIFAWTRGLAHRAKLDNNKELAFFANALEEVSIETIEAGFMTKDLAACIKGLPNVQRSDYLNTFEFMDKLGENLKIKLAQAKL
#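 IDH1-R132H (0.5 ug/mL dispensed) in pH 7.5 Tris buffer was preincubated 30 min with compound, then given a substrate mix of 0.016 mM NADPH and 2 mM alpha-KG for 80 min at room temperature; remaining NADPH was read by diaphorase/resazurin fluorescence.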
# TrxR1 inh = blocks rat thioredoxin reductase 1; O89049; recombinant rTrxR1, NADPH fluorescence consumption, selenite substrate; Potency, µM (highest dose often 114 µM), inactives show at the highest dose activity change, negative = inhibition, usual class: inhibitors; hit rate 1% among 390,000; further: on the % scale 0 is the no-effect control and ±100 the full control effect; nearly all actives have a fitted effect of over 65% in size
#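 Rat TrxR1 (90 nM in the dispensed reagent) was pre-reduced with 400 uM NADPH for 5 min at room temperature, then incubated with compound for 15 min. After 400 uM selenite was added, NADPH fluorescence (Ex 340/Em 450 nm) was followed for 8 min.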
# TrxR1 substrate = is turned over as a substrate by rat TrxR1. O89049. purified TrxR1 substrate turnover, NADPH consumption readout. Potency, µM (highest dose often 114 µM), without a hit: at the top dose activity change, negative = substrate turnover. hit rate 0.01% among 390,000. AID 588456; further: on the % scale 0 is the no-effect control and ±100 the full control effect; nearly all actives have a fitted effect of over 50% in size
#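 Rat TrxR1, dispensed at 90 nM, was prereduced with 400 uM NADPH (final) for 5 min at ~22 deg C, then incubated with compound 15 min before 400 uM selenite. A first-read NADPH fluorescence drop versus no-compound background flagged substrates.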
# 12-LOX inh = ALOX12 (human) lipoxygenase inhibition; hit rate 1.1% among 580,000; purified 12hLO, xylenol orange hydroperoxide absorbance; Potency, µM (series often up to 108 µM), for the others: top-dose activity change, negative = inhibition, actives largely listed as inhibitors; further: on the % scale 0 is the no-effect control and ±100 the full control effect
#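 Hydroperoxide product was detected by ferrous iron/xylenol orange as the 573 to 405 nm absorbance ratio. Arachidonic acid at 40 uM (final) was turned over for 30 min at room temperature by 150 nM human 12hLO, pH 7.0 Hepes buffer, after 15 min compound preincubation.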
# GRP78 ERSR act = ER stress response induction in glioma; U87-MG GRP78 promoter luciferase reporter, 16 h; Potency, µM, for the others: at the highest dose activation, most hits filed as activators; hit rate 0.02% among 420,000; AID 602332; further: series mostly up to about 76 µM; % of control where 0% means no effect; nearly all actives have a fitted effect of over 35% in size
#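 ERSR induction read as luciferase luminescence (Bright-Glo, 10 min at room temperature) in stably transfected human U87-MG glioma cells exposed to compounds for 16 h, using GRP78 as sensor.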
# Anesthetic bind = binds horse apoferritin like a general anesthetic | P02791 | apoferritin/1-aminoanthracene competitive binding, fluorescence | Potency, µM (titrated, usually from 77.5 µM), for inactives: at the top dose activity change, negative = displacement, most hits filed as inhibitors | hit rate 0.074% among 350,000; further: on the % scale 0 is the no-effect control and ±100 the full control effect; nearly all actives have a fitted effect of over 20% in size
# Target sequence (P02791 2-175 limits assumed): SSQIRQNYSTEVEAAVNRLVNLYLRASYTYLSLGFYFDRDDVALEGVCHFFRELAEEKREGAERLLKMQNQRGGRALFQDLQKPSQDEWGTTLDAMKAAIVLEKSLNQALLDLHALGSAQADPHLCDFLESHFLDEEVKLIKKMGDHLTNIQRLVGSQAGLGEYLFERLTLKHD
#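 In PBS, apoferritin at 10 uM is loaded with 1-AMA from a 50% saturated solution. After 10 min of compound exposure at ambient temperature, reduced 535 nm fluorescence indicates probe displacement.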
# Starred values were filed as active, the others as inactive; i = inactive; u = inconclusive; x = no result shown; [ ] = remark or other dose. The call rests on the fitted dose curve; in most records, active means well fitted curve in the direction sought with a large enough effect; inconclusive means small, poorly fitted or top-dose-only effect, or another doubt; inactive means no such curve, though single readings can be large; an effect the other way counts as inactive or inconclusive. Potency means the concentration at half of the fitted maximal effect.
SMILES,mIDH1 inhibitor,TrxR1 inh,TrxR1 substrate,12-LOX inh,GRP78 ERSR act,Anesthetic bind
Cc1[nH][nH]c(=O)c1C(c1c(C)[nH][nH]c1=O)c1cn(Cc2ccc(Cl)c(Cl)c2)c2ccccc12,-9.6%,u,56.2µM*,u,-2.9%,u
S=C(NCCNC(=S)Nc1ccccc1)Nc1ccccc1,-0.5%,12.5%[2.29 µM],4.2%,u,-4.3%,1.8%
CN(CC1(CO)CCC1)C(=O)C1CCC(=O)N(CCc2ccc(Cl)cc2)C1 (centres undefined),x,x,x,20.7%,x,x
Cc1cc(C)c2c(CN3CCC(C)CC3)cc(=O)oc2c1,7.1%,7.1%[2.29 µM],3.9%[2.29 µM],44.7µM*,3.7%,-10.0%
O=C(CCc1ccccc1)Nc1cc(Cl)ccc1O,7.5%,3.7%,-2.5%,-29.6%,-0.4%,5.62µM*
COCCNc1ncnc2c1cnn2-c1ccc(Cl)cc1,3.6%,10.5%,15.9%,14.1µM*,-5.8%,-4.6%
COc1ccc(CCNC(=S)Nc2ccc(OC)cc2)cc1,0.5%,7.9%,6.8%,u,3.9%,4.4%
Cc1ccc(CS(=O)Cc2cccc(Cl)c2)cc1 (centres undefined),x,x,x,-27.7%,x,x
Cn1c(SCC(=O)c2ccc(O)c(O)c2)nnc1-c1ccccc1,-0.2%,0.2%,1.6%,-21.2%,5.2%,7.3%
O=C(Nc1cnn(Cc2ccccc2)c1)NC12CC3CC(CC(C3)C1)C2,6.9%,-14.6%,-4.0%[57.1 µM],u,2.9%,15.8µM*
COc1cccc(-n2c(Cc3cc(=O)[nH]c(=O)[nH]3)nnc2SCC(=O)N2CCCCC2)c1,12.1%,2.5%[57.1 µM],-6.0%[57.1 µM],8.91µM*,-2.1%,0.8%
CC1(C)CC(=O)C(CS(=O)(=O)c2ccccc2)=C(O)C1,0.0%,50.1µM*,4.7%,i,0.1%,31.6µM*
COc1cccc(CNC(=O)C2CCc3sc(C(=O)N(C)C)cc3C2)c1 (centres undefined),x,x,x,31.6%,x,x
CC(C)[C@@H]1CN(c2nccc(C(F)(F)F)n2)C[C@H]1NS(C)(=O)=O,x,x,x,6.5%,x,x
Cc1ccc(S(=O)(=O)N/N=C\c2ccc([N+](=O)[O-])o2)cc1,-1.3%,u,-2.5%[57.1 µM],u,-3.7%,3.6%
CNc1ncc(CN(C)C(=O)c2cc(S(N)(=O)=O)ccc2F)cn1,x,x,x,70.1%,x,x
Cc1ccc(N2NC3(CCC(C)CC3)NC2=S)cc1 (centres undefined),x,x,x,1.26µM*,x,x
Cc1sc(NC(=O)c2ccco2)c(C(c2cccnc2)N2CCN(C)CC2)c1C (centres undefined),-3.5%,u,12.3%[57.1 µM],0.0%,-0.4%,-9.2%
COc1ccc(C(=O)/C=C/c2cn(CC(O)CN3CCCCCC3)c3ccccc23)cc1OC (centres undefined),0.0%,39.8µM*,-8.3%,u,-4.6%,53.8%
COc1ccc(-c2n[nH]c(=S)n2-c2cc(OC)ccc2OC)cc1,10.4%,-26.0%,0.2%,u,-1.5%,4.8%
COc1cc(C(=O)NNC(=O)c2ccco2)cc(OC)c1OC,6.3%,13.8%,3.6%,-2.1%,-0.4%,-3.4%
Cc1ccn2cc(-c3ccccc3)cc2c1,x,x,x,31.6µM*,x,x
CCOC(=O)c1c(-c2ccc(OC)c(OC)c2)csc1NC(=O)CNC(C)(C)C,x,x,x,-0.8%,x,x
Cc1ccc(/C=C/C(=O)NCc2ccco2)o1,x,x,x,-17.6%,x,-7.5%
O=[N+]([O-])c1ccc(/C=N/NS(=O)(=O)c2ccc(Cl)cc2)o1,0.7%,14.1µM*,-4.9%,-32.0%,-1.2%,-10.7%
SMILES,mIDH1 inhibitor,TrxR1 inh,TrxR1 substrate,12-LOX inh,GRP78 ERSR act,Anesthetic bind
COc1ccc(/C(O)=C2/C(=O)C(=O)N(Cc3ccco3)C2c2cccs2)cc1 (centres undefined),-1.7%,-46.6%[57.1 µM],3.6%[2.29 µM],20µM*,-0.8%,-6.1%
COC/C=C/C1=CC2=CC(=O)C(C)(OC(=O)c3cnc4ccccc4n3)C(=O)C2=CN1C(CO)CO (centres undefined),-3.7%,u,2.8%[57.1 µM],7.08µM*,-3.3%,-12.2%
CC(=O)c1cccc(OCc2cc(C(=O)N(C)C(C)c3ccccn3)no2)c1 (centres undefined),-1.1%,50.1µM*,4.2%,3.1%,-1.2%,-20.6%
O=C1OC(/C=C/c2ccc(Cl)cc2Cl)=NC/1=C\c1cccs1,-8.2%,-1.8%,-8.7%,35.5µM*,1.3%,-7.0%
O=c1nc2s/c(=C\c3ccc(-c4ccccc4[N+](=O)[O-])o3)c(=O)n2nc1-c1ccccc1,0.6%,21.5%,6.1%,11.2µM*,-4.0%,-4.8%
Fc1cccc(C[n+]2csc3ccccc32)c1,-5.4%,u,-8.6%,17.8µM*,1.6%,u
Cc1cc(Sc2nnc(N)s2)c2ccccc2n1,7.0%,8.91µM*,3.4%,2.8%,-11.5%,11.8%
COc1cc(C(=O)Nc2ccc3oc(-c4ccccc4)nc3c2)cc(OC)c1OC,7.3%,20.3%,10.9%,-13.5%,-3.3%,-13.2%
Cc1ccc(C(=O)c2c(C)oc3c2C(=O)C(=O)c2ccccc2-3)cc1,12.2%,22.2%[57.1 µM],u,x,-12.7%,u
COc1ccc(C(C(=O)NCc2ccccc2)n2c(=O)c(-c3ccco3)nc3ccccc32)cc1 (centres undefined),x,x,x,39.8µM*,x,x
CN(CC(=O)Nc1ccccc1C(F)(F)F)Cc1c(O)ccc2ccccc12,14.7%,u,7.2%[57.1 µM],7.08µM*,-3.5%,-13.5%
CN1[C@@H](CCC(=O)NCc2ccc(F)cc2)CNC(=O)[C@@H]2[C@H]1CCN2Cc1ccc(F)cc1,x,x,x,58.6%,x,x
CCNC(=O)c1cc(-c2ccc(OC)cc2OC)nc2ccccc12,x,x,x,8.91µM*,x,x
O=[N+]([O-])c1ccc(S(=O)(=O)CC(CN2CCOCC2)N2CCOCC2)cc1 (centres undefined),-6.7%,4.1%,-0.9%,2.6%,-5.7%,-2.0%
COc1ccc(OC)c2c1C(=O)c1ccccc1C2=O,-1.5%,21.0%[57.1 µM],1.0%[57.1 µM],-4.9%,-1.8%,49.8%
CCCn1nc(C(=O)Nc2cc(C(F)(F)F)ccc2N2CCOCC2)c2ccccc2c1=O,x,x,x,-28.1%,x,x
Cc1nc([N+](=O)[O-])c(Sc2nc3ccccc3n2C)n1Cc1ccccc1,5.9%,6.31µM*,-2.7%,-13.1%,-11.0%,-0.4%
COc1ccc(C2/C(=C(/O)c3ccc4c(c3)CC(C)O4)C(=O)C(=O)N2Cc2cccnc2)cc1 (centres undefined),-5.9%,14.3%[57.1 µM],-16.1%[57.1 µM],-9.1%,-0.8%,-3.6%
C=CCNc1oc(/C=C/c2cccs2)nc1C#N,x,x,x,17.8µM*,x,x
O=C(Nc1ccncc1)C1CCN(c2nc3ccccc3o2)CC1,x,x,x,8.5%,x,x
O=C(Cn1cnc2sccc2c1=O)N1CCOCC1,x,x,x,-1.7%,x,x
O=C1C2C3C=CC(CC3)C2C(=O)N1c1ccc(F)cc1 (centres undefined),6.7%,11.0%[57.1 µM],11.5%[57.1 µM],0.0%,-3.4%,u
